# Reference: PubChem BioAssay (NCATS)
# Results filed as inconclusive are left out. Unmarked numbers belong to inactive results. Calls of active or inactive are those of the source. Calls follow the shape of the full dose curve; tested in HEK293 reporter line.
# Assay: qHTS for Inhibitors of the Functional Ribonucleoprotein Complex (vRNP) of Lassa (LASV) Arenavirus: Viability assay - alamar blue signal for LASV Primary Screen (AID 1347083); also: nearly all actives have a fitted effect of over 80% in size
# Details: cell viability, alamar blue fluorescence (LASV minigenome counter-screen); series mostly up to 57.5 µM; activity change, negative = reduced viability: at the top concentration
# % is scaled to controls: 0 for no effect and ±100 for the full control effect; potency is read from the fitted curve at half-maximal effect.
Structure (SMILES),"activity change, negative = reduced viability",Potency
C=C1C(=O)OC2C1C(OC(=O)C(C)=CC)CC(=C)C1C(O)C3OC3(C)C21O (stereo not drawn),-38.7%,–
CC/C=C\CC1=C(C)CCC1=O,-21.5% [at 115 µM],–
COC(=O)c1cc2c([nH]c3ccccc32)c(C)n1,-18.4%,–
O=C1c2cc(CO)cc(O)c2C(=O)c2c(O[C@@H]3OC(CO)[C@@H](O)[C@@H](O)[C@@H]3O)cccc21 (stereo partly drawn),6.16%,–
Cc1coc2c1C(=O)C(=O)c1c-2ccc2c(C)cccc12,20.7%,–
CCNC(=O)CCCC=CC[C@@H]1[C@H](C=CC(O)CCc2ccccc2)[C@@H](O)C[C@@H]1O (stereo partly drawn),-1.29%,–
CC1(C)CC(=O)c2cc(O)ccc2O1,4.83%,–
CC(=O)OC[C@]1(OC(C)=O)C[C@@]23CC[C@H]4[C@@](C)(CCC[C@@]4(C)C(=O)O)[C@@H]2CC[C@@H]1C3,18.1%,–
COC(=O)/C=C\C(=O)O,8.15% [at 115 µM],–
CC(C)CCCC(=O)O,15.5% [at 115 µM],–
C[C@@H](O)CCC[C@H](O)/C=C/[C@H]1[C@H](O)CC(=O)[C@@H]1C/C=C\CCCC(=O)O,-134% [at 5.82 µM],–
C=C(C)C(COc1c2occc2cc2ccc(=O)oc12)OC(C)(C)C(O)COc1c2occc2cc2ccc(=O)oc12 (stereo not drawn),3.03%,–
CC/C=C\CCOC(C)OCC (stereo not drawn),9.56% [at 115 µM],–
NCCC(=O)c1ccccc1N,7.1%,–
COc1cc(=O)n(C)c2c(O)cccc12,5.14%,–
CC(C)=CCOc1c2ccoc2c(OCC=C(C)C)c2oc(=O)ccc12,2.94%,–
CCNC(=O)Nc1ccc(-c2nc3c(c(N4CCOC[C@H]4C)n2)CCN(C2COC2)C3)cc1,–,1370 nM (active)
CC(=NNC(=S)N1CCC1)c1ccccn1,–,43.2 nM (active)
